Results taken from PubChem BioAssay AID2553 (Johns Hopkins Ion Channel Center, 2010).
About 3,300 (1.1%) of roughly 310,000 compounds were called active. This is one part of a sample in which actives are shown more often than they occur.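 The calls were made as follows: active = B-score under library mean minus 3 SD, initial fluorescence not abnormally high, positive integrated signal ratio; inactive = the rest.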

These compounds were tested against Short transient receptor potential channel 6 (Mus musculus) (UniProt Q61143) (assay: mouse TRPC6 channel inhibitors, primary screen, cell-based, HEK293, membrane potential dye (AID 2553;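 as to B-score: B-score derived from integrated fluorescence ratio over the kinetic read; more negative B-score means stronger inhibition of depolarization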)). Conditions: ACh-evoked depolarization, at 10 µM; hits give low values.
Short transient receptor potential channel 6 (Mus musculus), sequence (Q61143 whole entry, looked up): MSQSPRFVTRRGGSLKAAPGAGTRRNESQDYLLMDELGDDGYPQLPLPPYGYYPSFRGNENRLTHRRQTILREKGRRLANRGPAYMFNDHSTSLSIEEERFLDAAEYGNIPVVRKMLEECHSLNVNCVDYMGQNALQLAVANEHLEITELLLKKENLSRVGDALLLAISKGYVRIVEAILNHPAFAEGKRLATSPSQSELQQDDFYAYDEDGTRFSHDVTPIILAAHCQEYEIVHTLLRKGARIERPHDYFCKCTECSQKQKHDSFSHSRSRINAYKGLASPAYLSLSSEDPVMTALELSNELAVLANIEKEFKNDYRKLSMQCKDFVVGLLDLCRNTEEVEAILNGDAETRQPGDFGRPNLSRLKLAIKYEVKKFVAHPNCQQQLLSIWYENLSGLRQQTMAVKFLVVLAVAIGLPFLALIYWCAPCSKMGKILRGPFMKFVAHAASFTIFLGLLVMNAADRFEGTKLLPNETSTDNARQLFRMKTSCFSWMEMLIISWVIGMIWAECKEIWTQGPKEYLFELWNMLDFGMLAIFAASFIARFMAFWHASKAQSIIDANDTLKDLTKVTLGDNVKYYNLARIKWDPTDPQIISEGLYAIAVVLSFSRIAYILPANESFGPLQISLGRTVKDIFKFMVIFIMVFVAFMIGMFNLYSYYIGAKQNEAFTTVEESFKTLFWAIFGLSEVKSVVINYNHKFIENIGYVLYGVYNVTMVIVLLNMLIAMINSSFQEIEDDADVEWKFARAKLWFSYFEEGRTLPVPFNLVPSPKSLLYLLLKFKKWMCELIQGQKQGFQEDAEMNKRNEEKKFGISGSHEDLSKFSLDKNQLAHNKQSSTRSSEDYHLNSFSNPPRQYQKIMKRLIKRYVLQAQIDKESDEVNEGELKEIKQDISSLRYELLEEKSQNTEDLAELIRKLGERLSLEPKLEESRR

| Compound | B-score |
| --- | --- |
| CCN1CCN(c2ccc([N+](=O)[O-])cc2C#N)CC1 | inactive |
| CC1=C2C(=O)C3C(CC=C4CC(OC5OC(O)C(O)C(O)C5CO)CCC43C)C2CCC12OC1CC(C)CNC1C2C (stereo not given) | inactive |
| N=c1ccccn1Cc1ccccc1 | inactive |
| C[N+]12CN3CN(CN(C3)C1)C2 | inactive |
| O=c1[nH]c(O)c(C=Nc2cc(F)cc(F)c2)c(=O)[nH]1 | inactive |
| Cc1nc2ccccn2c1P(=S)(N1CCCCC1)N1CCCCC1 | inactive |
| CCCCCCN=C(CC)c1c(O)n(CCCC)c(=O)[nH]c1=O | inactive |
| Cc1cccc(OP(=O)(Oc2cccc(C)c2)OC(c2ccccc2)C(F)(F)F)c1 (stereo not given) | inactive |
| Cc1nc2ccc(N3CCN(C)CC3)cc2nc1C | inactive |
| CCOP(=O)(OCC)C(NC(=O)c1ccc(C)cc1)C(Cl)(Cl)Cl (stereo not given) | inactive |
| c1ccc(C2NCc3ccccc3-n3cccc32)cc1 (stereo not given) | inactive |
| COCc1cc(OC(=O)N(C)C)nc(-c2ccc(C)c(Cl)c2)n1 | inactive |
| CCCCCCCCCCCCn1ccc(=N)cc1 | -8.97 (active) |
| Cc1nn(Cc2ccccc2Cl)c(Cl)c1C(=O)OC(C(=O)NC(N)=O)C(C)C (stereo not given) | inactive |
| CC1(C)Cc2c(C#N)c(N3CCNCC3)nc(-c3ccco3)c2CS1 | -5.98 (active) |
| CN1CCN(Cc2ccc(OC(F)(F)F)cc2)CC1 | inactive |
| CC(C)(C)[C@]1(O)C[C@@H]2OC(=O)C[C@@]23C(=O)O[C@@H]2OC(=O)[C@H](O)[C@]213 | inactive |
| COc1ccc(Br)cc1CNCCc1cccc(Cl)c1 | inactive |
| CCOc1cccc(=NC2CCCCC2)c2c(C)[nH]c(C)c12 | -8.34 (active) |
| COc1c(O)ccc2c1-c1c3c(cc4c1C(C2)N(C)CC4)OCO3 (stereo not given) | inactive |
| NCCc1c[nH]c2ccc(O)cc12 | inactive |
| CN1CCN(c2cc(N3CCNCC3)ccc2[N+](=O)[O-])CC1 | -9.48 (active) |
| N[C@@H](Cc1c[nH]c2ccccc12)c1nnc(SCc2c(F)cccc2Cl)o1 | inactive |
| CCOP(=S)(OCC)C(O)CCCCCn1c(=O)c(F)cn(C2CCCO2)c1=O (stereo not given) | inactive |
| c1ccc(CC2CCCCN2)cc1 (stereo not given) | inactive |
| CC(Cc1ccccc1)NC=O (stereo not given) | inactive |
| CC1=CC(=Cc2sc3ccccc3[n+]2C)C=C(C)O1 | -5.72 (active) |
| CC1=C(C(=O)Nc2ccccc2)S(=O)(=O)CCO1 | inactive |
| COc1ccccc1NC(=O)N1C[C@@H]2C[C@@H](C1)c1cccc(=O)n1C2 | inactive |
| COc1cccc(-c2nc3ccc(N4CCN(C)CC4)cc3[nH]2)c1 | -9.09 (active) |
